In PubChem BioAssay (NCI):
The panel holds about 83,000 compounds, 20% with a hit somewhere; the sample as a whole holds those more often.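 Each cell line was grown in a 96-well plate and treated with one concentration of compound for 48 hours. Values below 10 were considered active.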 Activity calls are given as the source filed them.

What was measured:
Test in all cases: NCI-60 one-dose screen, 48 h (100 = growth as untreated, 0 = no growth, -100 = all killed)
Conditions in all cases: 10 µM
HT29 colon = tested on: HT29 colon
SNB-75 CNS = tested on: SNB-75 CNS
SNB-19 CNS = tested on: SNB-19 CNS
U251 CNS = tested on: U251 CNS
PC-3 prostate = tested on: PC-3 prostate
SK-MEL-5 melanoma = tested on: SK-MEL-5 melanoma
UACC-62 melanoma = tested on: UACC-62 melanoma
LOX IMVI melanoma = tested on: LOX IMVI melanoma
SK-MEL-28 melanoma = tested on: SK-MEL-28 melanoma
SK-MEL-2 melanoma = tested on: SK-MEL-2 melanoma

Measured: growth

N#CCCN(NC(=O)OCc1ccccc1)C(=O)OCc1ccccc1
inactive: HT29 colon 106% | SNB-75 CNS 81.4% | SNB-19 CNS 108% | U251 CNS 102% | PC-3 prostate 93.4% | SK-MEL-5 melanoma 108% | UACC-62 melanoma 101% | LOX IMVI melanoma 94.3% | SK-MEL-28 melanoma 119% | SK-MEL-2 melanoma 106%

CC1CN(Cc2ccccc2)C(=O)NC1=O (stereo not given)
inactive: HT29 colon 109% | SNB-75 CNS 106% | SNB-19 CNS 92% | U251 CNS 108% | PC-3 prostate 92.7% | SK-MEL-5 melanoma 106% | UACC-62 melanoma 96% | LOX IMVI melanoma 103% | SK-MEL-28 melanoma 114% | SK-MEL-2 melanoma 102%

O=C(Nc1cccc(Br)c1)c1cc(=O)[nH]c2ccccc12
inactive: HT29 colon 107% | SNB-75 CNS 70.6% | SNB-19 CNS 97.9% | U251 CNS 91.5% | PC-3 prostate 79.2% | SK-MEL-5 melanoma 95.5% | UACC-62 melanoma 80.9% | LOX IMVI melanoma 89.3% | SK-MEL-28 melanoma 107% | SK-MEL-2 melanoma 56.6%

COc1ccc(Nc2cc(C)nc(NCCCNc3ccnc4cc(Cl)ccc34)n2)cc1
active: HT29 colon -70.2% | SNB-75 CNS -82.5% | SNB-19 CNS 6.85% | U251 CNS -88.8% | PC-3 prostate 7.12% | SK-MEL-5 melanoma -100% | UACC-62 melanoma -89.8% | LOX IMVI melanoma -80% | SK-MEL-28 melanoma -100% | SK-MEL-2 melanoma -94.6%

O=C1/C(=C/c2ccc([N+](=O)[O-])s2)Oc2ccccc21
active: HT29 colon -15% | SNB-75 CNS -7.58% | SNB-19 CNS -0.508% | U251 CNS -76.5% | PC-3 prostate -23.2% | SK-MEL-5 melanoma -64.8% | UACC-62 melanoma -80.4% | LOX IMVI melanoma -70.4% | SK-MEL-28 melanoma -35.9% | SK-MEL-2 melanoma -48.9%

Cc1nc2ccccc2c(N)c1-c1cc(C)c2c(C)nc3ccccc3c2n1
active: HT29 colon -93.5% | SNB-75 CNS -77.6% | U251 CNS -76.6% | PC-3 prostate -18.5% | LOX IMVI melanoma -84.7% | SK-MEL-28 melanoma -90.7%
inactive: SNB-19 CNS 22.6% | SK-MEL-5 melanoma 62.1% | UACC-62 melanoma 97% | SK-MEL-2 melanoma 96.3%

N=c1nc(N)ncn1-c1ccccc1
inactive: HT29 colon 96.4% | SNB-75 CNS 86.5% | SNB-19 CNS 98.2% | U251 CNS 95.1% | PC-3 prostate 96.8% | SK-MEL-5 melanoma 102% | UACC-62 melanoma 93.5% | LOX IMVI melanoma 94.9% | SK-MEL-28 melanoma 98.6% | SK-MEL-2 melanoma 106%

ClC(Cl)(Cl)c1nc2nccnc2[nH]1
inactive: HT29 colon 102% | SNB-75 CNS 83.4% | SNB-19 CNS 102% | U251 CNS 104% | PC-3 prostate 102% | SK-MEL-5 melanoma 113% | UACC-62 melanoma 107% | LOX IMVI melanoma 102% | SK-MEL-28 melanoma 110% | SK-MEL-2 melanoma 109%

O=C1/C(=C\c2ccccc2)CN(C(=O)c2ccccc2)C/C1=C\c1ccccc1
active: HT29 colon -48.5% | U251 CNS -32.6% | PC-3 prostate 6.58% | SK-MEL-5 melanoma -22.8% | UACC-62 melanoma -1.94% | LOX IMVI melanoma -80.3% | SK-MEL-28 melanoma -7.74%
inactive: SNB-75 CNS 49.7% | SNB-19 CNS 55.2% | SK-MEL-2 melanoma 58.6%

N=c1c2c(-c3ccccc3)c(-c3ccccc3)n(Cc3ccccc3)c2ncn1CCCO
active: HT29 colon 0.266% | SK-MEL-5 melanoma -4.56%
inactive: SNB-75 CNS 39.7% | SNB-19 CNS 48.3% | U251 CNS 24.5% | PC-3 prostate 33.8% | UACC-62 melanoma 44.2% | LOX IMVI melanoma 13% | SK-MEL-28 melanoma 49.8% | SK-MEL-2 melanoma 47%

N#CC1=C(Nc2ccccc2Cl)SC(c2ccccc2O)NC1=O (stereo not given)
inactive: HT29 colon 112% | SNB-75 CNS 103% | SNB-19 CNS 111% | U251 CNS 104% | PC-3 prostate 96.7% | SK-MEL-5 melanoma 103% | UACC-62 melanoma 103% | LOX IMVI melanoma 97.5% | SK-MEL-28 melanoma 109% | SK-MEL-2 melanoma 114%

CC1(C)N=C(N)N=C(N)N1c1ccc(CCc2ccccc2)c(Cl)c1
inactive: SNB-75 CNS 35.8% | SNB-19 CNS 31.6% | U251 CNS 13.2% | PC-3 prostate 18.7% | UACC-62 melanoma 23% | LOX IMVI melanoma 12.6% | SK-MEL-28 melanoma 30.3% | SK-MEL-2 melanoma 34.9%
active: HT29 colon 1.41% | SK-MEL-5 melanoma 0.745%

Cc1cc(C)c(CCc2cc(C)c(C)cc2C)cc1C
inactive: HT29 colon 100% | SNB-75 CNS 98.3% | SNB-19 CNS 105% | U251 CNS 93.9% | PC-3 prostate 106% | SK-MEL-5 melanoma 103% | UACC-62 melanoma 101% | LOX IMVI melanoma 91.7% | SK-MEL-28 melanoma 108% | SK-MEL-2 melanoma 109%

OCC1OC(n2cnc3c(N/N=C\c4ccccn4)ncnc32)C(O)C1O (stereo not given)
inactive: HT29 colon 34.5% | SNB-75 CNS 40.3% | SNB-19 CNS 34.5% | U251 CNS 25.1% | PC-3 prostate 21% | UACC-62 melanoma 22% | LOX IMVI melanoma 11.2% | SK-MEL-28 melanoma 38% | SK-MEL-2 melanoma 58.2%
active: SK-MEL-5 melanoma -10.1%

COc1cc(OC)cc(-c2cncn2-c2ccc(-c3nc4cc(OC)cc(OC)c4s3)cc2)c1
inactive: HT29 colon 36.4% | SNB-75 CNS 60.9% | SNB-19 CNS 63.6% | U251 CNS 40.8% | PC-3 prostate 34.1% | SK-MEL-5 melanoma 39.5% | UACC-62 melanoma 58.8% | LOX IMVI melanoma 51.4% | SK-MEL-28 melanoma 82.7% | SK-MEL-2 melanoma 81.1%

Clc1ccccc1N=Cc1ccc2c(c1)OCO2
inactive: HT29 colon 96.3% | SNB-75 CNS 95% | SNB-19 CNS 105% | U251 CNS 94.9% | PC-3 prostate 107% | SK-MEL-5 melanoma 107% | UACC-62 melanoma 103% | LOX IMVI melanoma 98.9% | SK-MEL-28 melanoma 110% | SK-MEL-2 melanoma 108%

Cc1nc2c(c(=O)[nH]1)OCN(Cc1ccccc1)C2
inactive: HT29 colon 105% | SNB-75 CNS 89.6% | SNB-19 CNS 97.2% | U251 CNS 108% | PC-3 prostate 89.1% | SK-MEL-5 melanoma 102% | UACC-62 melanoma 105% | LOX IMVI melanoma 101% | SK-MEL-28 melanoma 105% | SK-MEL-2 melanoma 130%

Cc1cc(C)c2c(n1)sc1c(Nc3ccc(Cl)cc3)ncnc12
active: UACC-62 melanoma -11% | LOX IMVI melanoma -16.9%
inactive: HT29 colon 27.5% | SNB-75 CNS 32.7% | SNB-19 CNS 10.4% | U251 CNS 22.5% | PC-3 prostate 49.2% | SK-MEL-5 melanoma 32.7% | SK-MEL-28 melanoma 55.3% | SK-MEL-2 melanoma 82.8%

CC(C)=NNc1ncnc2c1ncn2C1OC(CO)C(O)C1O (stereo not given)
inactive: HT29 colon 18.1% | SNB-75 CNS 32.1% | SNB-19 CNS 42.5% | U251 CNS 29.1% | PC-3 prostate 17.7% | SK-MEL-5 melanoma 20.5% | UACC-62 melanoma 34.7% | SK-MEL-28 melanoma 54.7% | SK-MEL-2 melanoma 41.4%
active: LOX IMVI melanoma 7.06%

C[C@@H]1C=C2C(=O)O[C@@H]3CC[C@H](C1)[C@]23O
inactive: HT29 colon 73.8% | SNB-75 CNS 69.3% | SNB-19 CNS 105% | U251 CNS 87.6% | PC-3 prostate 87.2% | SK-MEL-5 melanoma 92.8% | UACC-62 melanoma 91.6% | LOX IMVI melanoma 55.1% | SK-MEL-28 melanoma 88.1% | SK-MEL-2 melanoma 97.3%

CCN1CCC2(CC1)OC(c1ccccc1)C(c1ccccc1)O2 (stereo not given)
inactive: HT29 colon 96% | SNB-75 CNS 88.2% | SNB-19 CNS 112% | U251 CNS 109% | PC-3 prostate 89.1% | SK-MEL-5 melanoma 105% | UACC-62 melanoma 115% | LOX IMVI melanoma 90.8% | SK-MEL-28 melanoma 107% | SK-MEL-2 melanoma 105%

O=C(N/N=C/c1ccccc1O)C(O)(c1ccccc1)c1ccccc1
inactive: HT29 colon 49.7% | SNB-75 CNS 68.8% | SNB-19 CNS 66% | U251 CNS 45.9% | PC-3 prostate 55.5% | SK-MEL-5 melanoma 62.1% | UACC-62 melanoma 51.9% | LOX IMVI melanoma 25.7% | SK-MEL-28 melanoma 69.7% | SK-MEL-2 melanoma 107%

CC(=O)N1N=C(c2ccc(Cl)cc2)CC1c1sc(Cl)nc1Cl (stereo not given)
inactive: HT29 colon 64.2% | SNB-75 CNS 84.3% | SNB-19 CNS 66.9% | U251 CNS 71.2% | PC-3 prostate 72.8% | SK-MEL-5 melanoma 89.5% | UACC-62 melanoma 83.3% | LOX IMVI melanoma 88.4% | SK-MEL-28 melanoma 94.7% | SK-MEL-2 melanoma 84.9%

COc1ccc(/C=C/C(=O)Nc2ccc(-c3nc4ccc(OC)cc4s3)cc2)cc1
inactive: HT29 colon 110% | SNB-75 CNS 102% | SNB-19 CNS 105% | U251 CNS 109% | PC-3 prostate 101% | SK-MEL-5 melanoma 104% | UACC-62 melanoma 108% | LOX IMVI melanoma 92.3% | SK-MEL-28 melanoma 111% | SK-MEL-2 melanoma 105%

COc1ccc(C(=O)/C=C/c2cc(-c3cc(OC)c(OC)c(OC)c3)n[nH]2)cc1
active: HT29 colon 1.28% | U251 CNS -2.19% | LOX IMVI melanoma -11.6%
inactive: SNB-75 CNS 43.6% | SNB-19 CNS 47.8% | PC-3 prostate 20.5% | SK-MEL-5 melanoma 57.2% | UACC-62 melanoma 52.3% | SK-MEL-28 melanoma 79.4% | SK-MEL-2 melanoma 70.4%

CCOC(=O)N1C/C(=C/c2ccc(F)cc2)C(=O)/C(=C/c2ccc(F)cc2)C1
active: HT29 colon -58.8% | U251 CNS -65.6% | PC-3 prostate -25.3% | SK-MEL-5 melanoma -59.7% | UACC-62 melanoma -56.8% | LOX IMVI melanoma -84.5% | SK-MEL-28 melanoma -37.4%
inactive: SNB-75 CNS 56.8% | SNB-19 CNS 39.6% | SK-MEL-2 melanoma 21.7%

Cc1cc(N(CCCNc2ccnc3cc(Cl)ccc23)Cc2ccc3c(c2)OCO3)nc(N2CCCCC2)n1
active: HT29 colon -49.9% | SNB-75 CNS -26.5% | U251 CNS -55% | PC-3 prostate -34.6% | SK-MEL-5 melanoma -95.3% | UACC-62 melanoma -54.7% | LOX IMVI melanoma -89% | SK-MEL-28 melanoma -81.9% | SK-MEL-2 melanoma -67.5%
inactive: SNB-19 CNS 14.9%

Clc1cccc(-c2nc(-c3cccs3)no2)c1
inactive: HT29 colon 106% | SNB-75 CNS 81.5% | SNB-19 CNS 104% | U251 CNS 90.3% | PC-3 prostate 103% | SK-MEL-5 melanoma 90.1% | UACC-62 melanoma 89.8% | LOX IMVI melanoma 93.1% | SK-MEL-28 melanoma 115% | SK-MEL-2 melanoma 116%
